Rango release inh: inhibition of RanGTP-driven Rango-importin beta dissociation; O95149+P62826; Biochemical FRET Rango-importin beta, RanGTP-induced dissociation; Potency, µM (top dose mostly 46.1 µM); 0.071% of 340,000 active; further: nearly all actives have a fitted effect of over 45% in size
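Rango (0.1 uM)–importin beta (0.25 uM) complex; RanGTP-RCC1 trigger; 45 min RT; CFP/YFP FRET read.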
CCT chaperon mod: modulators of cytosolic chaperonin (CCT/TRiC) activity | purified chaperonin ATPase assay, HTRF ADP detection, 30 min | activity change, % (concentration not given with the values), hits read low | 0.3% of 360,000 active; in the data active means activity change below about -30%
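TRiC at 40 or 20 nM final (batch-dependent) in 30 mM Tris pH 7.4, 100 mM KCl, 5 mM MgCl2, 1 mM DTT, with compound at single 76 uM and 10 uM ATP, 30 min at 37 deg C. ADP detected by HTRF Transcreener, 665/615 ratio.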
MmCpn inh: inhibitors of Methanococcus maripaludis chaperonin TRiC (MmCpn); purified Mm-Cpn ATPase, ADP Transcreener TR-FRET; Potency, µM (doses to about 76.9 µM), most hits filed as inhibitors; 0.031% of 330,000 active; active means well fitted inhibition curve with a large enough effect; inconclusive means small, poorly fitted or top-dose-only effect; further: nearly all actives have a fitted effect of over 80% in size
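ATPase read-out: TR-FRET ADP immunoassay (anti-ADP Eu cryptate vs ADP-d2), ex 320 nm, em 590/665 nm; signal drops as ADP forms. Enzyme 25 nM, ATP 10 uM, 30 min at 37°C after 10 min compound preincubation.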
KCNH2 WT inh: blocks the wildtype human KCNH2 potassium channel; Q12809; U2OS, BacMam KCNH2, thallium flux FluxOr; stronger effect = lower value; activity change, % at 1.84 µM; 0.37% of 340,000 active;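 active means maximum activity change below -70%; inconclusive means maximum activity change between -70% and -50%; inactive means maximum activity change above -50%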
Target sequence (Q12809 whole entry, looked up): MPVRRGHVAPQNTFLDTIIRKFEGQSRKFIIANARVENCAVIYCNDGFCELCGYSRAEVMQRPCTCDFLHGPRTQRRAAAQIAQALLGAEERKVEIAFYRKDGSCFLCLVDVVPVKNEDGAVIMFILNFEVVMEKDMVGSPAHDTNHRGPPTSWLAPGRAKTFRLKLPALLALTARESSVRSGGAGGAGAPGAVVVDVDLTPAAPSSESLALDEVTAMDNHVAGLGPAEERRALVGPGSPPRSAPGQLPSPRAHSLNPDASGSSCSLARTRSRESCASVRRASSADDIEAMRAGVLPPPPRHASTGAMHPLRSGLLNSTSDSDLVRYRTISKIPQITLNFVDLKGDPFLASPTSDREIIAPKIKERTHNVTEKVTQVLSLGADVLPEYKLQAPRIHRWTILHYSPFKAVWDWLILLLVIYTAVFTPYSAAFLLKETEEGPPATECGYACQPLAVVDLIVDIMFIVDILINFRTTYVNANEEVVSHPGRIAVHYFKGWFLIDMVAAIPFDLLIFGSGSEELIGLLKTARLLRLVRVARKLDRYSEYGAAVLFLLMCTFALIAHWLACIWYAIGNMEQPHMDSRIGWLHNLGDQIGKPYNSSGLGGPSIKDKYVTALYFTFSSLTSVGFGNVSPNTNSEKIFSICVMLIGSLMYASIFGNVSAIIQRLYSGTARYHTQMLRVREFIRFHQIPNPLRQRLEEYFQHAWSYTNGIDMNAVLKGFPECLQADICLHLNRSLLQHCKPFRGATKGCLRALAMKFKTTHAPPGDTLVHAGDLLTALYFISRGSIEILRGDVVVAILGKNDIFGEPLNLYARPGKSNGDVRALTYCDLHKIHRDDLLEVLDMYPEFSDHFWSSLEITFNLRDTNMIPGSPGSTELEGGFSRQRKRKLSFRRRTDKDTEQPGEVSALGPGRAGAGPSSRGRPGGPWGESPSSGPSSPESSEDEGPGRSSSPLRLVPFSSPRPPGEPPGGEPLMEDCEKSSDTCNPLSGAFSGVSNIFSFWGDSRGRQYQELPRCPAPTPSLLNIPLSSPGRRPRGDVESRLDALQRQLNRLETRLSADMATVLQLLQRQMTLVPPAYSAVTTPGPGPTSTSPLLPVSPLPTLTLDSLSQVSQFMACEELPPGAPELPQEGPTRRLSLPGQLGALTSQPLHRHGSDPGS
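U2OS cells were transduced with wild-type KCNH2 virus (2.03 x 10^8 / mL) for 4 h at room temperature, then cultured overnight at 37 C. Thallium flux was read with FluxOr dye. Rate constants were normalized to DMSO controls.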
KCNH2 3.1 inh: blocks the human KCNH2 3.1 channel isoform. U2OS KCNH2 3.1, thallium flux FluxOr; stronger effect = lower value. 0.95% of 340,000 active. AID 720553. activity change, % (tested at about 1.8 µM);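 active means maximum activity change below -70%; inconclusive means maximum activity change from -70% to -50%; inactive means maximum activity change above -50%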;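 further: thallium influx rate constant from kinetic fluorescence after stimulation buffer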
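Steps: virus added to U2OS suspension (4 h, RT, dark); medium with 10% FBS added, cells plated, 37 C overnight; FluxOr/Red40 loading buffer 45 min RT; stimulation buffer, 2 min kinetic read; rate constant normalized.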
Rango complex inh: prevents formation of the Rango-importin beta complex | Q14974 | Rango CFP/YFP FRET sensor + importin beta, 45 min | Potency, µM (series often up to 92.2 µM) | 0.031% of 340,000 active; further: nearly all actives have a fitted effect of over 15% in size
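FRET biosensor (snurportin 1 IBB flanked by EYFP and cerulean), 50 nM, with compound 5 min, then 0.125 microM importin beta in PBS, 1 mM DTT, 0.02% Tween-20, 0.1% BSA. CFP/YFP ratio read after 45 min at room temperature; pre-read flags interference.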
A number is an active result; – = inactive; ? = inconclusive; · = no result given. Hits are enriched below; roughly 1.4% of the tested compounds scored in any of these assays. Unless noted, the call rests on the fitted dose curve.

SMILES	Rango release inh	CCT chaperon mod	MmCpn inh	KCNH2 WT inh	KCNH2 3.1 inh	Rango complex inh
OC(COC(c1ccc(F)cc1)c1ccc(F)cc1)CN1CCc2ccccc2C1 (centres undefined)	–	–	–	–	-109.6	–
CCOC(=O)CSc1nc(=O)n2cccc(C)c2n1	–	–	–	–	–	–
CN1C(=O)/C(=C\c2ccc(N(C)C)cc2)OC1=S	?	–	–	-101	–	?
Nc1nc(SCC(=O)c2c(N)n(Cc3ccccc3)c(=O)[nH]c2=O)n[nH]1	–	–	–	-105	–	–
CSCc1nc2scc(-c3ccccc3)c2c(=O)[nH]1	–	–	–	–	-92	–
COc1ccc(/C=C(/NC(=O)c2ccco2)C(=O)N2CCCCCC2)cc1OC	–	–	–	–	·	–
Cn1nc(C(=O)OCC(=O)NCc2ccc(Cl)cc2)c2ccccc2c1=O	–	–	–	–	–	–
CCCOc1ccc(C(=O)N2CCN(c3ccc(NC(=O)CC)cc3Cl)CC2)cc1	–	–	–	–	-86	–
CCOc1ccccc1NC=C1C(=O)OC2(CCCCC2)OC1=O	–	-38	–	–	–	–
O=S(=O)(Nc1cc(S(=O)(=O)N2CCOCC2)ccc1NCC1CCCO1)c1ccccc1F (centres undefined)	–	–	–	–	–	–
COc1ccc(C2C(C(=O)Nc3ccc4c(c3)OCCO4)c3ccccc3C(=O)N2C)cc1 (centres undefined)	–	–	–	–	–	–
O=C(CN1CCN(Cc2ccccc2Cl)CC1)N=Nc1c(O)[nH]c2ccccc12	–	–	–	–	–	–
O=C(Nc1ccc(Br)cc1)c1cccc(S(=O)(=O)Nc2ccccn2)c1	–	–	–	-191	·	–
COC(=O)[C@@]1(Sc2ccc(C)cc2)CC(=O)N(C(=O)CCc2ccccc2)[C@@H]1c1ccccc1	·	–	·	·	·	·
C[C@@H]1CN([C@@H](C)CO)C(=O)c2cc(NC(=O)C3CC3)ccc2O[C@@H]1CN(C)Cc1ccc(Cl)c(Cl)c1	–	-41	–	–	–	–
CN(C)CCNC(=O)/C(=C/c1ccc(-c2cccc([N+](=O)[O-])c2)o1)NC(=O)c1ccccc1	–	–	–	–	–	–
CCc1c(C)nc(N2CCN(c3ccccc3F)CC2)[nH]c1=O	–	–	–	–	–	–
Cc1cc(N/N=C/c2ccc(O)cc2O)nc(N2CCOCC2)n1	–	–	–	–	–	?
Cc1ccc(C(=O)N2CCN(CCNC(=O)C(=O)NCc3ccc(Cl)cc3)CC2)cc1	–	–	–	–	?	–
Cn1c(N2CCN(C(=O)Nc3ccc(C(F)(F)F)cc3)CC2)nc2ccccc21	–	–	–	-82	-74	–
O=C(Nc1ccccc1)c1cccc(S(=O)(=O)Nc2ccccn2)c1	–	–	–	–	–	–
COc1cccc(/C=C2/CN(C)CC3=C2OC(N)=C(C#N)C3c2cccc(OC)c2)c1 (centres undefined)	20.6µM	–	–	–	–	?
COc1ccc(CN(CCc2ccccc2)Cc2ccccc2)cc1OC	–	–	–	–	-82	–
COc1ccc(-c2cccc(C(=O)Nc3cccc(C(=O)O)c3)c2)cc1	–	-79	–	–	–	–
COc1ccc(CCCNC(=O)C2Cc3c(-c4ccccc4)ccnc3O2)cc1 (centres undefined)	·	–	·	·	·	·
SMILES	Rango release inh	CCT chaperon mod	MmCpn inh	KCNH2 WT inh	KCNH2 3.1 inh	Rango complex inh
COc1ccc(C2C(C#N)=C(N)Nc3nc4ccccc4n32)cc1 (centres undefined)	–	–	–	-113	–	–
CC1O[C@@H](O[C@H](C)CC[C@@H](C)O[C@H]2OC(C)[C@@H](O)C[C@H]2O)C(O)C[C@H]1O (some centres undefined)	–	–	–	·	·	–
CCCOc1ccccc1NC(=O)Nc1ccccc1Cl	–	–	–	–	–	–
O=C(NCc1cccc(C(F)(F)F)c1)N1CCN(S(=O)(=O)c2ccccc2F)CC1	–	–	–	–	–	–
Cc1ccc(S(=O)(=O)N(C)c2ccc(OCC(=O)OCc3nnc(-c4ccccc4)o3)cc2)cc1	–	–	·	–	-88.4	–
COc1ccc(NC(=O)/C=C/C(=O)O)cc1Cl	–	–	6.3µM	–	–	–
O=C(Nc1ccc2nc3n(c(=O)c2c1)CCCCC3)C(=O)N1CCN(c2ccccc2F)CC1	–	–	–	–	–	–
COc1ccc(OCC(=O)NNC(=O)c2cc3ccccc3o2)cc1	–	-67	–	–	–	–
Cc1ccc(S(=O)(=O)N2CCCC(C(=O)O)C2)s1 (centres undefined)	–	-94	–	–	–	–
CCN1C(=O)[C@H]2[C@@H](c3ccc(-c4ccc5c(c4)OCO5)c(OC)c3)N[C@@](Cc3ccccc3)(C(=O)OC)[C@H]2C1=O	–	–	–	–	-111	–
Cc1c(NC2=CC(=O)CC(C)(C)C2)ccc([N+](=O)[O-])c1C	–	–	–	–	-104	–
CCC(=O)Nc1nc(-c2cc([N+](=O)[O-])cs2)cs1	–	–	35.5µM	–	–	?
Cc1ccccc1NC(=O)Cc1nc(COC(=O)CSc2ccccc2)cs1	–	–	–	–	–	–
CCOC(=O)CCc1c(C)c2c(C)nn(-c3ccccc3)c2[nH]c1=O	–	-33.8	–	–	–	–
Cc1cc(C(=O)CCC(=O)Nc2ccc(S(N)(=O)=O)cc2)c(C)s1	–	–	–	–	–	–
COc1cc2c(cc1OC)C(c1ccc(C(F)(F)F)cc1)CC(=O)N2 (centres undefined)	–	–	–	–	–	–
Nn1c(=O)c2ccccc2n2c(SCc3ccc(C(F)(F)F)cc3)nnc12	–	–	–	–	–	–
CCC(NC(=O)c1ccc2nc(Cc3ccc(OC)cc3)oc2c1)c1ccncc1 (centres undefined)	–	-84.0	–	–	-104.7	–
CC(C)(C)c1n[nH]c(=S)n(/N=C/c2cccs2)c1=O	–	-35	–	–	–	–
CCSc1nc2sc3c(c2c(=O)n1-c1ccccc1C)CCN(C)C3	–	–	–	–	–	?
O=C1C=C(c2ccc3ncccc3c2)C[C@@H](c2ccc(F)cc2)C1	–	–	–	–	–	–
Cc1ccc(CN2CCN(CC(=O)N=Nc3c(O)[nH]c4ccccc34)CC2)cc1	–	–	–	?	-72	–
COc1cc2c(cc1OC)C(c1ccc(Br)cc1)CC(=O)N2 (centres undefined)	–	–	–	-126	–	–
Cc1cc(-c2nn(-c3ccccc3F)cc2CN2CCN(c3ccncc3)CC2)c(C)s1	–	–	–	-137	-136	–
Cc1ccc(S(=O)(=O)N/N=C2/CC(c3ccccc3)Oc3ccccc32)cc1 (centres undefined)	–	–	–	–	-110	–
